Results filed as inconclusive are left out. Calls of active or inactive are those of the source. Rule for the calls: active = hit-call score of the fitted dose curve at least 0.9, where 1 is the maximum; inconclusive = response in the unintended direction; inactive = score below 0.9.

The assay concerns Japanese medaka Retinoid X Receptor beta (RXRb), gene 100125505. The assay can be described thus: ATG_jmRXRb_EcoTox2: Attagene TRANS-FACTORIAL EcoTox-2 HepG2 Assay for Japanese medaka Retinoid X Receptor beta (RXRb). On the procedure: ATG_EcoTox2 is a cell-based, multiplexed assay created by modifying the existing Attagene TRANS-FACTORIAL system to include a panel of nuclear receptors from some or all the following species: human (Homo sapiens), african clawed frog (Xenopus laevis), rainbow trout (Oncorhynchus mykiss), japanese medaka (Oryzias latipes), and zebrafish (Danio rerio). The ECOTOX2-FACTORIAL format uses HepG2, a human liver cell line, with measurements taken at 24 hours after chemical dosing in a 24-well plate. ATG_jmRXRb_EcoTox2 is one of 29 assay components calculated in the ATG_EcoTox2 assay. It is designed to make measurements of mRNA induction, a form of inducible reporter, as detected with fluorescence intensity signals by Reverse transcription polymerase chain reaction (RT-PCR) and Capillary electrophoresis technology.The assay endpoint ATG_jmRXRb_EcoTox2 was analyzed in the positive analysis fitting direction relative to DMSO as the negative control and baseline of activity. Using a type of inducible reporter, measures of mRNA for gain-of-signal activity can be used to understand the reporter gene at the transcription factor-level as they relate to the gene RXRb. Furthermore, this assay endpoint can be referred to as a primary readout, because this assay has produced multiple assay endpoints where this one serves a reporter gene function. […]
Human liver HepG2 cells are transiently transfected with multiple reporter transcription units (MRTUs) in 6-well plates using FuGene 6 reagent (Roche; 3 ml FuGene/1 mg DNA). […] A major difference between the CIS and TRANS system is that in CIS activities of endogenous TFs are measured, whereas the TRANS assay evaluates changes in activities of exogenous, chimeric NR-Gal4 proteins. […] The fragments were purified using Qiaquick PCR columns (Qiagen), analyzed on an ABI 3130xL genetic analyzer (Applied Biosystems) with peak positions identified by using a set of X-rhodamine (ROX)-labeled MapMarker1000 molecular weight standards (BioVentures). […]
What is called AC50 is the concentration at which the activity in the assay is half-maximal. Turning to `CCCCOCN(C(=O)CCl)c1c(CC)cccc1CC`, the AC50 is 50 µM (active).

Consider `[Cl][Sn]([c]1ccccc1)([c]1ccccc1)[c]1ccccc1`, for which the AC50 was 0.171 µM (active).

Take `O=C(O)C(F)(F)C(F)(F)C(F)(F)C(F)(F)C(F)(F)C(F)(F)C(F)(F)F`: the AC50 is 31.4 µM (active).
